RECQ1 inh-1: inhibitors of human RECQ1 DNA helicase; RECQ1 DNA unwinding, red fluorescence kinetic read; 0.54% of 240,000 active; AID 2549; P46063; Potency, µM (top dose mostly 57.3 µM), for inactives: at the top dose activity, negative = inhibition, hits mostly inhibitors;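 further: plate controls were vehicle for no effect and no enzyme for full effect; nearly all actives have a fitted effect of over 30% in size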
Target sequence (P46063 whole entry, looked up): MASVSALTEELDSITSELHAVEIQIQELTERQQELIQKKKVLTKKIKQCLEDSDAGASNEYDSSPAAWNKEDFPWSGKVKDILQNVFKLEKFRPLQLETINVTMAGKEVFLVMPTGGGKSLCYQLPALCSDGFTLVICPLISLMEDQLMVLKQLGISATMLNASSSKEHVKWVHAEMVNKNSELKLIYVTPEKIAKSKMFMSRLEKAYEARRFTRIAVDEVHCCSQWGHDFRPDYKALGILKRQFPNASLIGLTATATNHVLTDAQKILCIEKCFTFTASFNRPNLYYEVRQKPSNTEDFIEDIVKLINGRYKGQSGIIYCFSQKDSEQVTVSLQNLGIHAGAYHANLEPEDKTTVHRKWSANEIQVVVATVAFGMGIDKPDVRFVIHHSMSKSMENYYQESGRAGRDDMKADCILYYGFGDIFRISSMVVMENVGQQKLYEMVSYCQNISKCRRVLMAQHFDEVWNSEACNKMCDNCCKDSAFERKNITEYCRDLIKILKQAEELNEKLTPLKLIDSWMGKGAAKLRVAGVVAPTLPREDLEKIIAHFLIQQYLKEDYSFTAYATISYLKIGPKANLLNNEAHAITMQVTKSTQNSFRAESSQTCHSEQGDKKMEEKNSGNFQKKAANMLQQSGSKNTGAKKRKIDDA
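RECQ1T1 50 nM; forked duplex (20 bp + 30-nt ss tails) 200 nM, ATP 2 mM final; pH 8.0, 2 mM MgCl2, 2.5 ug/ml poly(dI-dC); 15 min compound preincubation; discontinuous kinetic read over 2 h at RT.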
L3MBTL1 block: inhibitors of human L3MBTL1. AlphaScreen L3MBTL1–H3K9me1 peptide binding. 0.66% of 230,000 active. AID 485360. Q9Y468. Potency, µM (top dose mostly 57.1 µM), for inactives: top-dose activity, negative = inhibition, usual class: inhibitors; further: on the % scale 0 is the no-effect control and ±100 the full control effect; nearly all actives have a fitted effect of over 60% in size
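AlphaScreen proximity signal between nickel-chelate acceptor and streptavidin donor beads (final 10 ug/mL) reports binding of 50 nM L3MBTL1 to 75 nM biotin-H3 K9me1 peptide; complex incubated with compounds 30 min at room temperature; cefsulodin titration as control.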
BLM helicase inh-1: blocks DNA unwinding by human BLM helicase. P54132. recombinant BLM DNA unwinding, fluorescence dequenching. Potency, µM (series often up to 56.1 µM), inactives show at the highest dose activity change, negative = inhibition, hits mostly inhibitors. 0.2% of 350,000 active;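 further: plate controls were vehicle for no effect and no enzyme for full effect; nearly all actives have a fitted effect of over 35% in size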
FEN1 inh-1: human FEN1 inhibition | AID 588795 | P39748 | 0.35% of 390,000 active | Potency, µM (highest dose often 114 µM), for the others: top-dose activity change, negative = inhibition, actives largely listed as inhibitors | Recombinant FEN1 flap cleavage, fluorescence, 15 min; further: on the % scale 0 is the no-effect control and ±100 the full control effect; nearly all actives have a fitted effect of over 65% in size
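FEN1 at 10 nM, compound pretreatment for 15 min (room temperature), 50 nM final substrate to initiate; endpoint reads at 0 and 15 min; DMSO-only plates used as vehicle background.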
APE1 inh-1: inhibitors of human APE1 endonuclease; recombinant APE1, TAMRA/BHQ-2 abasic DNA cleavage fluorescence; 0.35% of 350,000 active; Potency, µM (doses to about 65.8 µM), for the others: at the highest dose activity change, negative = inhibition, actives largely listed as inhibitors; AID 2517;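 further: plate controls were vehicle for no effect and reference inhibitor for full effect; nearly all actives have a fitted effect of over 55% in size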
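Compound pre-exposure to 0.75 nM APE1, 15 min at ambient temperature. Reaction initiated with 50 nM TAMRA/BHQ-2 THF substrate, read immediately in kinetic mode, 525 nm excitation, 598 nm emission.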
WRN helicase inh-1: blocks human WRN helicase; Q14191; WRN helicase unwinding, fluorescent forked duplex, kinetic; Potency, µM (doses to about 114 µM), for inactives: top-dose activity change, negative = inhibition, hits mostly inhibitors; 0.46% of 360,000 active; AID 651768; further: on the % scale 0 is the no-effect control and ±100 the full control effect; nearly all actives have a fitted effect of over 55% in size
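Enzyme (20 nM final) and test compound sit together 15 min at room temperature before substrate addition. Substrate is a single-forked duplex oligonucleotide (100 nM) labelled with fluorophore and quencher, with 2 mM ATP; helicase unwinding raises red fluorescence, read kinetically.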
APE1 dye cs: counter-screen for APE1 inhibitors: DNA dye displacement. shares compounds with APE1 inh-1. DNA fluorescent dye displacement counterscreen, fluorescence. Potency, µM (highest dose often 28.5 µM), without a hit: at the highest dose activity change, negative = inhibition, most hits filed as inhibitors. 7% of 480 active. AID 2564;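 further: loss of thiazole orange fluorescence as the dye is displaced from duplex DNA; 0% = ThO with dsDNA and no compound and -100% = ThO without dsDNA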
Endo IV inh: blocks E. coli endonuclease IV DNA cleavage; shares compounds with APE1 inh-1; E. coli Endo IV, fluorogenic AP-site DNA cleavage; Potency, µM (top dose mostly 27.1 µM), for the others: at the highest dose activity change, negative = inhibition, actives largely listed as inhibitors; 4% of 560 active; AID 2565;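 further: plate controls were uninhibited enzyme wells for no effect and no enzyme buffer wells for full effect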
APE1 inh-2: APE1 (human) endonuclease inhibition, confirmation; shares compounds with APE1 inh-1; purified APE1, fluorogenic abasic-site DNA cleavage; Potency, µM (titrated, usually from 57.1 µM), inactives show top-dose activity change, negative = inhibition, most hits filed as inhibitors; 44% of 750 active; AID 2572; further: on the % scale 0 is the no-effect control and ±100 the full control effect; nearly all actives have a fitted effect of over 30% in size
APE1 FP: displaces DNA from human APE1 in FP assay; 7% of 480 active; shares compounds with APE1 inh-1; AID 2573; Potency, µM (titrated, usually from 28.5 µM), for inactives: at the top dose activity, negative = inhibition, actives largely listed as inhibitors; APE1 binding to TAMRA-labelled double-stranded DNA, fluorescence polarization displacement; further: on the % scale 0 is the no-effect control and ±100 the full control effect
BLM inh: BLM (human) helicase inhibition, confirmation; shares compounds with BLM helicase inh-1; BLM DNA unwinding, fluorescence quenching, biochemical; Potency, µM, inactives show max response, negative = inhibition, hits mostly inhibitors; 40% of 220 active;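 further: strand separation dequenches TAMRA so unwinding raises red fluorescence; series mostly up to about 69 µM; on the % scale 0 is the no-effect control and ±100 the full control effect; nearly all actives have a fitted effect of over 45% in size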
RECQ1 inh conf: confirmation of human RECQ1 helicase inhibitors | shares compounds with RECQ1 inh-1 | 28% of 610 active | RECQ1 helicase DNA unwinding, fluorescence | Potency, µM (highest dose often 229 µM), for the others: top-dose activity change, negative = inhibition, most hits filed as inhibitors; further: on the % scale 0 is the no-effect control and ±100 the full control effect; nearly all actives have a fitted effect of over 45% in size
ADP FP counter: ADP displacement flagged in RECQ1 inhibitor counter-screen. shares compounds with RECQ1 inh-1. ADP fluorescence polarization displacement counterscreen. 27% of 530 active. Potency, µM (top dose mostly 228 µM), for the others: at the top dose activity change, negative = inhibition, hits mostly inhibitors. AID 2711; further: on the % scale 0 is the no-effect control and ±100 the full control effect; nearly all actives have a fitted effect of over 45% in size
RECQ1 inh-2: RECQ1 helicase inhibition confirmed, round 2; 15% of 1,100 active; Potency, µM (highest dose often 119 µM), for the others: at the highest dose activity, negative = inhibition, actives largely listed as inhibitors; recombinant RECQ1 DNA unwinding, red fluorescence; shares compounds with RECQ1 inh-1; further: on the % scale 0 is the no-effect control and ±100 the full control effect; nearly all actives have a fitted effect of over 50% in size
FEN1 inh-2: FEN1 inhibition, cherry-pick retest; shares compounds with FEN1 inh-1; FEN1 flap cleavage, TAMRA/BHQ2 fluorogenic DNA substrate; Potency, µM, hits mostly inhibitors; 79% of 880 active; further: nearly all actives have a fitted effect of over 60% in size
WRN helicase inh-2: WRN helicase inhibition, cherry-pick retest; shares compounds with WRN helicase inh-1; WRN helicase DNA unwinding, fluorescence kinetic; Potency, µM (titrated, usually from 57.1 µM), without a hit: at the highest dose activity, negative = inhibition, actives largely listed as inhibitors; 63% of 610 active; AID 720497; further: nearly all actives have a fitted effect of over 65% in size
TO displacement: counter-screen for WRN helicase inhibitors: DNA binding; 10% of 610 active; AID 720499; Potency, µM (highest dose often 57.1 µM), inactives show at the highest dose activity change, negative = inhibition, actives largely listed as inhibitors; shares compounds with WRN helicase inh-1; thiazole orange DNA binding displacement, fluorescence;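 further: drop in dye fluorescence marks compound binding to DNA; on the % scale 0 is the no-effect control and ±100 the full control effect; nearly all actives have a fitted effect of over 60% in size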
BLM helicase inh-2: blocks human BLM helicase in WRN counterscreen; shares compounds with WRN helicase inh-1; Recombinant BLM helicase DNA unwinding, red fluorescence; Potency, µM (highest dose often 57.1 µM), inactives show at the highest dose activity change, negative = inhibition, most hits filed as inhibitors; 60% of 610 active; further: nearly all actives have a fitted effect of over 60% in size
An asterisk follows results filed as active; ? = inconclusive; nt = no result shown; [ ] = remark or other dose. Sampled rows, rich in hits. Any-hit rate of the full collection: about 1%. The call rests on the fitted dose curve; in most records, active means well fitted curve in the direction sought with a large enough effect; inconclusive means small, poorly fitted or top-dose-only effect, or another doubt; inactive means no such curve, though single readings can be large; an effect the other way counts as inactive or inconclusive. Potency means the concentration at half of the fitted maximal effect.

SMILES	RECQ1 inh-1	L3MBTL1 block	BLM helicase inh-1	FEN1 inh-1	APE1 inh-1	WRN helicase inh-1	APE1 dye cs	Endo IV inh	APE1 inh-2	APE1 FP	BLM inh	FEN1 inh-2	WRN helicase inh-2	TO displacement	BLM helicase inh-2	others
CCc1cc(=O)oc2cc(C)c(CN3CCCC3)c(O)c12	7.1µM*	4µM*	11µM*	25µM*	13µM*	32µM*	-1%	0%	?	?	?	nt	15µM*	24µM*	3.8µM*	RECQ1 inh conf=50µM*;ADP FP counter=72%[91.9 µM];RECQ1 inh-2=?
CC(=O)NN1C(=O)/C(=C/c2ccc(Br)o2)SC1=S	?	nt	-10%	40µM*	32µM*	50µM*	-8%	4%	?	19%	nt	nt	-20%	2%	-20%
O=C(N/N=C/c1c[nH]c2ccc(Br)cc12)c1ccncc1	-6%	-12%	?	-7%	-4%	?	nt	nt	-12%	nt	nt	nt	nt	nt	nt
N=c1c(C(=O)NCc2ccc(F)cc2)cc2c(=O)n3ccccc3nc2n1CCCN1CCOCC1	?	5%	-7%	14%	15%	0%	nt	nt	nt	nt	nt	nt	nt	nt	nt	RECQ1 inh-2=3%
CC(C(=O)O)N1C(=O)/C(=C/C=C/c2ccco2)SC1=S (stereo not given)	6.3µM*	1.1µM*	?	7.9µM*	2.8µM*	2.4µM*	7%	97%	0.89µM*	13µM*	nt	15*	0.54µM*	-11%	0.96µM*

Source: PubChem
